Bioassay records as filed in PubChem BioAssay.
AMA1-RON2 inh: inhibitors of Plasmodium falciparum AMA1-RON2 interaction; AlphaScreen AMA1-biotinylated RON2 peptide binding; Potency, µM (doses to about 58.2 µM), hits mostly inhibitors; 360,000 compounds, 0.2% hits; AID 720542; further: nearly all actives have a fitted effect of over 45% in size
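AMA1 (3D7) with his tag at 25 nM final met compounds first, then biotinylated RON2 peptide at 25 nM; detection used donor plus acceptor beads, 10 µg/mL apiece, read by AlphaScreen after 30 min at room temperature.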
Pf growth 96h: P. falciparum growth inhibition at 96 hour, primary screen for plastid delayed-death inhibitors; P. falciparum luciferase reporter growth, 96 h; 320,000 compounds, 6.9% hits; AID 504834; Potency, µM (top dose mostly 28.7 µM), actives largely listed as inhibitors
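96 h incubation, 37 C, 5% CO2, of luciferase-reporter P. falciparum-infected RBCs (2% hematocrit, 0.05% parasitemia final) with test compounds; endpoint luminescence.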
Pf growth 48h: P. falciparum growth inhibition at 48 hours (one generation); Potency, µM (top dose mostly 28.7 µM), most hits filed as inhibitors; P. falciparum luciferase growth in erythrocytes, 48 h; 310,000 compounds, 5.9% hits
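Growth was read as firefly luciferase luminescence after a 48 h, 37 C, 5% CO2 exposure of compounds to reporter-bearing P. falciparum cultures (0.1% parasitemia, 2% hematocrit final) in Albumax-supplemented RPMI 1640.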
HCV inh: inhibitors of hepatitis C virus infection. 340,000 compounds, 3.4% hits. Huh7.5.1 HCVcc-Cre infection, luciferase reporter, 44 h. Potency, µM (highest dose often 41.8 µM), hits mostly inhibitors
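HCVcc-Cre virus at an moi near 0.5 was added right after compound to cells cultured 4 h from seeding (1,000 cells/well). Luciferase activity was determined 44 h later, 15 min after substrate addition at RT.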
Cycloheximide cs: counter-screen for Shiga toxin inhibitors: cycloheximide protein synthesis inhibition | 300,000 compounds, 12% hits | cell reporter, cycloheximide protein synthesis inhibition counterscreen | max response, %; in the data active means max response mostly above about 13%, no sharp cut-off; inactive means mostly below about 14%; further: read at 38.3 µM for the half of the compounds with a filed dose
Shiga toxin inh: blocks Shiga toxin action in Vero cells | AID 2315 | 290,000 compounds, 9.2% hits | Vero cells, Shiga toxin protein synthesis inhibition reporter | inhibition, % at 38.7 µM; in the data active means inhibition mostly above about 28%, no sharp cut-off; inactive means mostly below about 43%
A number is an active result; n = inactive; u = inconclusive; x = no result shown. An excerpt weighted towards active compounds, which were near 21% of everything screened. Unless noted, the call rests on the fitted dose curve; in most records, active means well fitted curve in the direction sought with a large enough effect; inconclusive means small, poorly fitted or top-dose-only effect, or another doubt; inactive means no such curve, though single readings can be large; an effect the other way counts as inactive or inconclusive.

SMILES	AMA1-RON2 inh	Pf growth 96h	Pf growth 48h	HCV inh	Cycloheximide cs	Shiga toxin inh
CC(=O)O[C@@H](C)C[N+](C)(C)C	x	n	n	x	x	x
Cc1ccc(Cl)c(OCC(=O)Nc2cc(S(=O)(=O)N3CCOCC3)ccc2N2CCCC2)c1	n	8.28µM	11.7µM	n	n	n
COc1ccc(/C=C/C(=O)C23CC4CC(CC(C4)C2)C3)cc1CN1CCOCC1	u	n	13µM	u	n	n
COCCNC(=O)C1CCCN(S(=O)(=O)c2cccc3nsnc23)C1 (centres undefined)	n	u	n	n	n	n
COc1ccc(-c2cc(C(=O)Nc3ccc(OC)cc3OC)no2)cc1	n	n	n	n	n	n
CCCCNC(=NCc1cccc(C(F)(F)F)c1)Nc1ccccc1	n	u	x	u	n	n
Cc1c(C(=O)OCC(=O)NCc2ccco2)cccc1[N+](=O)[O-]	n	n	n	n	x	x
CCc1ccc(C(=O)Nc2cccc(-c3nn[nH]n3)c2)s1	n	n	u	n	n	n
CCCCCCNC(=O)CCCCCNS(=O)(=O)c1ccc(Br)cc1	n	n	u	n	n	n
COc1cc(/C=N/N=C(\N)c2nonc2N)ccc1O	n	n	n	n	24.4	61.3
CC(C)(C)OC[C@H](NC(=O)c1[nH]cnc1C(=O)Nc1ccccc1F)C(=O)OC(C)(C)C	n	x	x	x	x	x
CC(=O)Nc1nn(C)c2nc(C)cc(C)c12	n	n	n	n	n	n
CCOC(=O)c1c(C)n(C)c2ccc(OCC(N)=O)cc12	n	10µM	n	n	n	n
CCC1(CC)C(C#N)C(=O)NC(=O)C1C#N (centres undefined)	n	x	x	n	x	x
COc1ccc2oc(=N)c(C(=O)Nc3ccccc3)cc2c1	n	x	n	n	38.7	85.3
O=C(Cc1ccc(NC(=O)C2CCN(C(=O)CCc3ccccc3)CC2)cc1)Nc1ccc(C(=O)N2CCOCC2)cc1	n	x	x	n	x	x
COc1ccc(Cn2cc(CN3CC(N(C)C)CS3(=O)=O)nn2)cc1 (centres undefined)	n	x	x	x	x	x
CC(C)OCCCn1c(=O)c2ccccc2n2c(CCC(=O)NCc3ccccn3)nnc12	n	u	n	n	n	n
CNC(=O)c1c(NC(=O)c2cccc(C)c2)sc2c1CCC2	n	n	n	u	32	71
CCCC(=O)Nc1sc(-c2ccccc2)c(-c2ccccc2)c1C(=O)O	n	x	x	n	x	x
CC(C)c1nc(SCC(=O)c2ccc(F)cc2)c2ccccc2n1	n	n	u	u	20	n
CO/N=C/c1cccn1-c1nccc(N(C)C)c1C#N	n	n	n	n	n	n
COc1ccc(NC(=O)NNC(=O)C(C)Oc2ccc3ccccc3c2)cc1 (centres undefined)	n	n	n	n	n	n
Cc1cc(C)c2c(N)c(C(=O)NN3CC(=O)N(c4ccccc4)CC3=O)sc2n1	n	n	n	n	n	n
CS(=O)(=O)N(CC(=O)NCCC1=CCCCC1)c1ccc2c(c1)OCO2	n	n	4.15µM	n	n	n
SMILES	AMA1-RON2 inh	Pf growth 96h	Pf growth 48h	HCV inh	Cycloheximide cs	Shiga toxin inh
Cc1nn(CC(=O)NCCCN2CCCC2=O)c(C)c1[N+](=O)[O-]	n	x	x	n	x	x
COc1cc(C(=O)Nc2ccc(NC(=O)c3ccccc3)nc2)cc(OC)c1OC	n	n	5.22µM	u	n	n
O=C1CC2(CCCC2)CC(=O)N1c1ccccc1	n	11.7µM	u	n	n	n
COc1ccc(S(=O)(=O)NC(C)C)cc1C(=O)N1CCOCC1	n	n	n	n	n	n
Cc1cccc(-c2nc(C#N)c(NC3CCCCC3)o2)c1	n	4.65µM	n	u	49.9	168.1
Cc1ccc(-c2nc3c(c(=O)[nH]c(=O)n3Cc3ccccc3)n2Cc2ccccc2)o1	n	u	5.9µM	u	n	n
C=CCNC(=O)/C(=C/c1cccc([N+](=O)[O-])c1)NC(=O)c1ccco1	n	n	n	n	n	n
